PubChem BioAssay AID687001 (Broad Institute, 2013)
Measured potencies and affinities stand elsewhere. The source made the active and inactive calls.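 How the source made its calls: active means signal-lowering compounds whose fitted half-maximal concentration is at or below twice the top tested dose in every run; inconclusive means runs disagree, flat 30 to 70% inhibition, or poor curve fit; inactive means the rest.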

Molecular target: Protein S100-A4 (Homo sapiens) (UniProt P26447)
Experiment: S100A4-myosin IIA binding inhibitor potency, dose response, biochemical, fluorescence polarization, cherry-picked hits (AID 687001);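 further: 0% = DMSO neutral control wells and -100% = TFP positive control wells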
Settings: FP, S100A4/TAMRA-myosin IIA peptide binding; series mostly up to 11 µM

Protein S100-A4 (Homo sapiens), sequence (P26447 whole entry, looked up): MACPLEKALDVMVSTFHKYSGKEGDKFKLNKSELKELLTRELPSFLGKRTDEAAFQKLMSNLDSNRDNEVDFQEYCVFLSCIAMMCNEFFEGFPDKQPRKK

outcome, inactive:
CC(OC(=O)CSCC(=O)Nc1ccc(Cl)cc1)C(=O)N(C)Cc1ccccc1 (centres undefined), COc1ccc(C)cc1NC(=O)CN1CCN(c2ccccn2)CC1, COc1ccc(C(=O)O)cc1S(=O)(=O)Nc1ccccc1-c1ccccc1, Cc1ccc(C(=O)Nc2ccc(N3CCOCC3)cc2)cc1, COc1ccc(C(=O)N(C)C2(C)CCS(=O)(=O)C2)cc1OC (centres undefined), CCN(CC)C(=O)Cn1ccc(NC(C)=O)nc1=O, C[C@H](NC(=O)C[C@H]1C[C@@H]2c3cc(NC(=O)CN(C)C)ccc3O[C@@H]2[C@H](CO)O1)c1ccccc1, C[C@@H]1CN([C@H](C)CO)C(=O)CCCn2cc(nn2)CO[C@H]1CN(C)S(=O)(=O)c1ccc(Oc2ccccc2)nc1, O=C1CCCn2cc(nn2)COC[C@@H](Cc2ccccc2)N1, O=C(NCCCN1CCC(Cc2ccccc2)CC1)C1CCC(=O)N1C1CCCC1 (centres undefined), COC(=O)c1ccc(NC(=O)C2CCCN2C(=O)Nc2cccc(C(C)=O)c2)cc1 (centres undefined), CCOC(=O)C1=C(c2ccccc2)NC(=O)NC1c1cc(OC)c(OC)c(OC)c1 (centres undefined), COc1cccc(CN2CC3(CN(C)C3)c3c([nH]c4cc(OC)ccc34)[C@@H]2CO)c1, COc1ccc(CN(C)C(=O)Cc2ccc(S(=O)(=O)N3CCOCC3)s2)cc1OC, COC(=O)CCCC1=CC2=C(c3ccccc3)C(=O)C(C)(OC(=O)C3CCCC3)C(=O)C2=CN1Cc1ccc2c(c1)OCO2 (centres undefined), COCC(=O)Nc1ccc2c(c1)[C@@H]1C[C@@H](CC(=O)N3CCOCC3)O[C@@H](CO)[C@@H]1O2, CC(C)(C)[C@H]1COC(=O)CC/C=C\C[C@H](CC(=O)N(CCO)Cc2ccccc2)C(=O)N1, O=C(NCC[C@H]1CC[C@H](NS(=O)(=O)c2ccccc2)[C@@H](CO)O1)c1cc(Cl)cc(Cl)c1, C[C@H](CO)N1C[C@H](C)[C@H](CN(C)C)Oc2cc(C3=CCCC3)ccc2S1(=O)=O, O=C(/C=C/c1cccc(Cl)c1)NCCCN1CCOCC1, COc1ccccc1CN1[C@H](CO)[C@H]2c3ccccc3N(C(=O)c3cccnc3)C[C@H]21, O=S(=O)(c1ccc2c(c1)CCCN2)N1CCCC2CCCCC21 (centres undefined), CCCN1CCCCC(NC(=O)c2c(F)cccc2F)C1=O (centres undefined), COc1cccc(-c2nnc(NC(=O)CCS(=O)(=O)c3ccc(F)cc3)o2)c1, O=C(OCc1ccccc1)/C(=C/c1ccccc1Cl)NC(=O)c1ccco1, CC(=O)N1CC(=O)N2[C@H](CO)[C@@H](c3ccc(-c4ccc(C#N)cc4)cc3)[C@H]2C1, CC1(C(=O)Nc2ccc3c(c2)OCO3)CCN1C(=O)Cc1cccc2ccccc12 (centres undefined), Cc1ccc(S(=O)(=O)N(C)C[C@H]2OCCCC[C@H](C)Oc3ccc(NS(=O)(=O)c4ccccc4)cc3C(=O)N([C@H](C)CO)C[C@@H]2C)cc1, Cc1cc(=O)n2nc(N3CCC(C(=O)NCc4ccccc4)CC3)sc2n1, CNS(=O)(=O)c1ccc2c(c1)[nH]c(=S)n2C, O=C(Nc1ccc(C(F)(F)F)cc1)N[C@H]1C=C[C@@H](CC(=O)N2CCCCC2)O[C@@H]1CO, CC(C)(C)c1cc(CCC(=O)N2CCC2)cc(C(C)(C)C)c1O, C[C@H]1CN([C@@H](C)CO)S(=O)(=O)c2ccc(C3=CCCCC3)cc2O[C@H]1CN(C)Cc1ccccc1, O=C(C1CCCC1)N1CCCCN2[C@H](CO)[C@@H](c3ccc(C#CC4(O)CCCC4)cc3)[C@H]2C1, Cc1ccc(F)cc1NC(=O)CN1C(=O)NC(C)(c2ccc3c(c2)OCCO3)C1=O (centres undefined), Cc1[nH][nH]c(=O)c1C(c1cc(Br)ccc1O)c1c(C)[nH][nH]c1=O, COc1ccc(CCN2CC(C(=O)NCCN3CCNC3=O)CCC2=O)cc1 (centres undefined), O=C(NCCC1=CCCCC1)c1ccc(Cl)c(S(=O)(=O)N2CCCCC2)c1

Activity change, negative = inhibition, inactive:
Cc1ccc(/C=C2/SC(=O)N(CC(=O)N3CCOCC3)C2=O)s1 7.53% [at 2.6 µM]
